Data reported in PubChem BioAssay (NCATS).
Records with an inconclusive call do not appear. Entries that show only a call come without a potency. The source made the active and inactive calls. The call rests on the fitted dose curve; in most records, active means well fitted curve in the direction sought with a large enough effect; inconclusive means small, poorly fitted or top-dose-only effect, or another doubt; inactive means no such curve, though single readings can be large; an effect the other way counts as inactive or inconclusive.

How the values were obtained:
[1] = target: Aldehyde dehydrogenase, mitochondrial (Homo sapiens) (UniProt P05091); experiment: qHTS for Inhibitors of the Aldehyde Dehydrogenase Family (ALDH2) Primary screen (AID 2061308); further: nearly all actives have a fitted effect of over 55% in size
[2] = target: Retinaldehyde dehydrogenase 3 (Homo sapiens) (UniProt P47895); experiment: qHTS for Inhibitors of the Aldehyde Dehydrogenase Family (ALDH1A3) Primary screen (AID 2061315)

SMILES | Potency [1] | Potency [2]
Cc1ccc(-c2ccc(=O)n(CC(=O)N(C)C(C)c3ccco3)n2)cc1 (stereo unspecified) | inactive | inactive
COc1ccc2c(c1)N1C(=O)C[C@@]34C=CC[N@+]5([O-])CC[C@H]2[C@H](CC3)[C@@]145 | inactive | inactive
Cc1cnc(-c2ccccc2C2COC2)nc1NCc1ccc(-c2cccnc2)cc1 | inactive | inactive
S=P(c1ccccc1)(c1ccccc1)c1c[n+](C/C=C/c2ccccc2)c2ccccn12 | inactive | inactive
Cn1nnnc1Sc1ncnc2scc(-c3cccc([N+](=O)[O-])c3)c12 | inactive | inactive
COc1ccccc1C(=O)OCC#CCSc1nnc(-c2cccc3ccccc23)o1 | inactive | inactive
CN1C(=O)CCc2cc(S(=O)(=O)Nc3ccc(Cl)c(Cl)c3)ccc21 | inactive | inactive
O=C(O)CNc1cccc(-c2nn3c(=O)cc(N4CCNCC4)nc3s2)c1 | inactive | inactive
Cc1cc2c(s1)c1cnn(Cc3cc(F)ccc3F)c(=O)c1n2C | inactive | inactive
Cc1ccc(Cl)cc1NC(=O)c1nc[nH]c1C(=O)Nc1nc2ccccc2[nH]1 | inactive | inactive
COc1ccc(C[C@H](N)C(=O)N[C@@H]2[C@H](O)[C@H](n3cnc4c(N(C)C)ncnc43)O[C@@H]2CO)cc1 | inactive | inactive
CC(=O)N1CCc2cc(S(=O)(=O)N3CCN(S(=O)(=O)c4c(F)cccc4F)CC3)ccc21 | inactive | inactive
CN(Cc1nccs1)c1ncnc2ccc(-c3ccc4c(c3)OCO4)cc12 | inactive | inactive
CNc1oc(-c2cccc(Cl)c2Cl)nc1C#N | inactive | inactive
Cc1cc(C(=O)Nc2ccc(NC(=O)Cc3ccc(Cl)c(Cl)c3)cc2)no1 | inactive | inactive
CCc1ccc(NC(=O)c2cnn3c(C)cc(C)nc23)cc1 | inactive | inactive
Cc1csc(CNc2ncnc3ccc(-c4ccc5c(ccn5C)c4)cc23)c1 | inactive | inactive
O=C(OCC#CCSc1nnc(-c2cccc3ccccc23)s1)c1cccs1 | inactive | inactive
